Calls of active or inactive are those of the source. Rule for the calls: active = hit-call score of the fitted dose curve at least 0.9, where 1 is the maximum; inactive = score below 0.9.
Key:
Details in all cases: mRNA level, 48 h; actives raise or lower the signal
[1] = read-out: Heat shock 70 kDa protein 1 (HSPA1A), gene 3303; experiment: LTEA_HepaRG_HSPA1A: Life Technologies and Expression Analysis (LTEA) Assay for Heat shock 70 kDa protein 1 (HSPA1A) using HepaRG (AID 2283502)
Outline: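 Cells were plated and cultured for 48 h, then switched to serum-free induction medium. Chemicals were added at eight half-log concentrations up to 100 uM for 48 h. RNA was then isolated and HSPA1A measured by qRT-PCR with bidirectional curve fitting against DMSO.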

[2] = read-out: Hypoxia-inducible factor 1-alpha (Homo sapiens) (UniProt Q16665); experiment: LTEA_HepaRG_HIF1A: Life Technologies and Expression Analysis (LTEA) Assay for Hypoxia-inducible factor 1 (HIF1A) Trancription factor using HepaRG (AID 2283503)
Outline: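 HIF1A transcript level read by qRT-PCR (ACTB, GAPDH, POLR2A normalization) after 48 h chemical exposure of HepaRG cultures. Eight half-log concentrations, top 100 uM, 0.5% DMSO vehicle, duplicates; bidirectional curve fit against DMSO baseline.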

[3] = read-out: 3-Hydroxy-3-Methylglutaryl-CoA Synthase 2 (HMGCS2), HMGCS2 (gene 3158); experiment: LTEA_HepaRG_HMGCS2: Life Technologies and Expression Analysis (LTEA) Assay for 3-Hydroxy-3-Methylglutaryl-CoA Synthase 2 (HMGCS2) using HepaRG (AID 2283504)
Outline: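 Differentiated human HepaRG cells were exposed in duplicate for 48 h in serum-free induction medium to eight concentrations (top 100 uM, half-log steps, 0.5% DMSO). HMGCS2 mRNA was quantified by TaqMan qRT-PCR, normalised to ACTB, GAPDH and POLR2A, then fitted bidirectionally against DMSO.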

[4] = read-out: HGF (gene 3082); experiment: LTEA_HepaRG_HGF: Life Technologies and Expression Analysis (LTEA) Assay for Hepatocyte Growth Facto (HGF) using HepaRG (AID 2283505)
Outline: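 Differentiated human HepaRG cells in serum-free induction medium were exposed in duplicate for 48 h to eight concentrations (top 100 uM, half-log steps, 0.5% DMSO). HGF mRNA was quantified by qRT-PCR, normalized to ACTB, GAPDH and POLR2A.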

[5] = read-out: Insulin Like Growth Factor 1 (IGF1), IGF1 (gene 3479); experiment: LTEA_HepaRG_IGF1: Life Technologies and Expression Analysis (LTEA) Assay for Insulin Like Growth Factor 1 (IGF1) using HepaRG (AID 2283506)
Outline: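 Cells are thawed, plated and cultured 48 h, then exposed in duplicate to chemical (highest 100 uM, half-log steps, 0.5% DMSO) for another 48 h. Total RNA is analysed by Fluidigm qRT-PCR for IGF1 expression relative to vehicle.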

[6] = read-out: Interleukin 6 (IL6), IL6 (gene 3569); experiment: LTEA_HepaRG_IL6: Life Technologies and Expression Analysis (LTEA) Assay for Interleukin 6 (IL6) using HepaRG (AID 2283509)
Outline: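 qRT-PCR read-out of IL6 transcript, normalized to three housekeeping genes, after 48 h chemical exposure of HepaRG cells; 8-point half-log series, top 100 uM, 0.5% DMSO vehicle. Bidirectional curve fitting against DMSO baseline.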

[7] = read-out: Interleukin 6 Receptor (IL6R), IL6R (gene 3570); experiment: LTEA_HepaRG_IL6R: Life Technologies and Expression Analysis (LTEA) Assay for Interleukin 6 Receptor (IL6R) using HepaRG (AID 2283510);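 for AC50: TaqMan qRT-PCR signal normalized to ACTB GAPDH and POLR2A housekeeping genes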
Outline: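 Cells were thawed, plated and cultured 48 h, then medium was changed to serum-free induction medium. Chemicals were added in duplicate (100 uM top, half-log steps, 0.5% DMSO) for 48 h. Lysates were analyzed by qRT-PCR for IL6R expression.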

[8] = read-out: Potassium channel subfamily K member 1 (KCNK1), KCNK1 (gene 3775); experiment: LTEA_HepaRG_KCNK1: Life Technologies and Expression Analysis (LTEA) Assay for Potassium channel subfamily K member 1 (KCNK1) using HepaRG (AID 2283511)
Outline: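 HepaRG, 48 h exposure, 8-pt half-log series top 100 uM, 0.5% DMSO vehicle, duplicates. Readout: KCNK1 transcript by qRT-PCR (Fluidigm array), housekeeping-normalized; bidirectional curve fit relative to DMSO baseline.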

[9] = read-out: Keratin 19 (KRT19), KRT19 (gene 3880); experiment: LTEA_HepaRG_KRT19: Life Technologies and Expression Analysis (LTEA) Assay for Keratin 19 (KRT19) using HepaRG (AID 2283512)
Outline: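 Differentiated human HepaRG cells, plated 48 h, were exposed in duplicate for 48 h in serum-free induction medium to eight half-log concentrations up to 100 uM in 0.5% DMSO. KRT19 mRNA was quantified by qRT-PCR, normalized to ACTB, GAPDH and POLR2A, and fitted bidirectionally versus DMSO.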

[10] = read-out: JUN Transcription Factor, JUN (gene 3725); experiment: LTEA_HepaRG_JUN: Life Technologies and Expression Analysis (LTEA) Assay for JUN Transcription Factor using HepaRG (AID 2283513)
Outline: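 Read-out is JUN transcript level by TaqMan qRT-PCR, normalized to ACTB, GAPDH and POLR2A, after 48 h chemical treatment of HepaRG cells. Concentration-response spanned eight half-log points up to 100 uM in 0.5% DMSO.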

[11] = read-out: Lipase C (LIPC), LIPC (gene 3990); experiment: LTEA_HepaRG_LIPC: Life Technologies and Expression Analysis (LTEA) Assay for Lipase C (LIPC) using HepaRG (AID 2283514)
Outline: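 HepaRG, 48 h exposure, 8-pt half-log series from 100 uM in 0.5% DMSO, duplicates. Readout: LIPC mRNA by Fluidigm qRT-PCR, housekeeping-normalized (ACTB/GAPDH/POLR2A). Gain or loss fitted bidirectionally against DMSO baseline.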

[12] = read-out: Lipoprotein lipase (LPL), LPL (gene 4023); experiment: LTEA_HepaRG_LPL: Life Technologies and Expression Analysis (LTEA) Assay for Lipoprotein lipase (LPL) using HepaRG (AID 2283515)
Outline: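 HepaRG, 48 h exposure, 8-pt half-log dilutions from 100 uM, 0.5% DMSO vehicle, duplicates; qRT-PCR (Fluidigm array) of LPL mRNA vs housekeeping genes; bidirectional curve fit relative to DMSO baseline.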

[13] = read-out: MicroRNA 122 (MIR122), gene 406906; experiment: LTEA_HepaRG_MIR122: Life Technologies and Expression Analysis (LTEA) Assay for MicroRNA 122 (MIR122) using HepaRG (AID 2283516); note: the transcript read is the microRNA miR-122
Outline: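 Human liver HepaRG cultures receive test chemicals for 48 h at eight half-log concentrations from 100 uM. Expression is quantified by qRT-PCR with ACTB/GAPDH/POLR2A normalization and fitted bidirectionally against 0.5% DMSO.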

[14] = read-out: matrix metalloproteinase-10 (MMP10), MMP10 (gene 4319); experiment: LTEA_HepaRG_MMP10: Life Technologies and Expression Analysis (LTEA) Assay for matrix metalloproteinase-10 (MMP10) using HepaRG (AID 2283517)
Outline: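 Transcript levels come from Fluidigm qRT-PCR normalized to three housekeeping genes, with curves fitted bidirectionally against 0.5% DMSO. Human HepaRG cells were dosed for 48 hours at concentrations up to 100 uM.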

[15] = read-out: MYC, MYC (gene 4609); experiment: LTEA_HepaRG_MYC: Life Technologies and Expression Analysis (LTEA) Assay for MYC using HepaRG (AID 2283518)
Outline: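 Differentiated human HepaRG cells, plated 48 h then switched to serum-free induction medium, were exposed in duplicate for 48 h to 8-point half-log series up to 100 uM in 0.5% DMSO. MYC mRNA measured by qRT-PCR, normalized to ACTB/GAPDH/POLR2A.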

[16] = read-out: matrix metalloproteinase-3 (MMP3), MMP3 (gene 4314); experiment: LTEA_HepaRG_MMP3: Life Technologies and Expression Analysis (LTEA) Assay for matrix metalloproteinase-3 (MMP3) using HepaRG (AID 2283519)
Outline: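 qRT-PCR read-out of MMP3 mRNA (normalised to three housekeeping genes) in HepaRG liver cells after 48 h chemical exposure; 8-point half-log series, top 100 uM, 0.5% DMSO vehicle. Bidirectional curve fitting against DMSO baseline.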

[17] = read-out: Paternally Expressed 10 (PEG10), PEG10 (gene 23089); experiment: LTEA_HepaRG_PEG10: Life Technologies and Expression Analysis (LTEA) Assay for Paternally Expressed 10 (PEG10) using HepaRG (AID 2283520);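 for AC50: PEG10 transcript by qRT-PCR normalised to ACTB GAPDH and POLR2A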
Outline: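 Human HepaRG cultures are dosed for 48 h across an eight-point half-log series starting at 100 uM, with 0.5% DMSO as vehicle and baseline. Gain or loss of PEG10 transcript is measured by qRT-PCR and fitted in both directions.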

[18] = read-out: Nuclear factor NF-kappa-B p105 subunit (Homo sapiens) (UniProt P19838); experiment: LTEA_HepaRG_NFKB1: Life Technologies and Expression Analysis (LTEA) Assay for Nuclear Factor Kappa B Subunit 1 (NFKB1) using HepaRG (AID 2283521)
Outline: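 HepaRG, 48 h exposure; 8-pt half-log series from 100 uM in 0.5% DMSO; duplicates. Readout: NFKB1 mRNA by qRT-PCR (Fluidigm arrays), housekeeping-normalized. Gain/loss fit vs DMSO baseline.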

[19] = read-out: Insulin-like growth factor-binding protein 1 (IGFBP1), IGFBP1 (gene 3484); experiment: LTEA_HepaRG_IGFBP1: Life Technologies and Expression Analysis (LTEA) Assay for Insulin-like growth factor-binding protein 1 (IGFBP1) using HepaRG (AID 2283508)
Outline: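 Differentiated human HepaRG cells in serum-free induction medium were exposed in duplicate for 48 h to eight concentrations, top 100 uM with half-log dilutions, in 0.5% DMSO. Transcript levels came from qRT-PCR normalised to ACTB, GAPDH and POLR2A, fitted bidirectionally against DMSO.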

[20] = read-out: Intercellular Adhesion Molecule 1 (ICAM1), ICAM1 (gene 3383); experiment: LTEA_HepaRG_ICAM1: Life Technologies and Expression Analysis (LTEA) Assay for Intercellular Adhesion Molecule 1 (ICAM1) using HepaRG (AID 2283507)
Outline: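 Differentiated HepaRG cells in serum-free induction medium were exposed in duplicate for 48 h to eight half-log concentrations up to 100 uM in 0.5% DMSO. Transcript levels were measured by qRT-PCR normalized to ACTB, GAPDH and POLR2A; bidirectional fits relative to DMSO.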

Measured: AC50

Nuclear factor NF-kappa-B p105 subunit (Homo sapiens), sequence (P19838 whole entry, looked up): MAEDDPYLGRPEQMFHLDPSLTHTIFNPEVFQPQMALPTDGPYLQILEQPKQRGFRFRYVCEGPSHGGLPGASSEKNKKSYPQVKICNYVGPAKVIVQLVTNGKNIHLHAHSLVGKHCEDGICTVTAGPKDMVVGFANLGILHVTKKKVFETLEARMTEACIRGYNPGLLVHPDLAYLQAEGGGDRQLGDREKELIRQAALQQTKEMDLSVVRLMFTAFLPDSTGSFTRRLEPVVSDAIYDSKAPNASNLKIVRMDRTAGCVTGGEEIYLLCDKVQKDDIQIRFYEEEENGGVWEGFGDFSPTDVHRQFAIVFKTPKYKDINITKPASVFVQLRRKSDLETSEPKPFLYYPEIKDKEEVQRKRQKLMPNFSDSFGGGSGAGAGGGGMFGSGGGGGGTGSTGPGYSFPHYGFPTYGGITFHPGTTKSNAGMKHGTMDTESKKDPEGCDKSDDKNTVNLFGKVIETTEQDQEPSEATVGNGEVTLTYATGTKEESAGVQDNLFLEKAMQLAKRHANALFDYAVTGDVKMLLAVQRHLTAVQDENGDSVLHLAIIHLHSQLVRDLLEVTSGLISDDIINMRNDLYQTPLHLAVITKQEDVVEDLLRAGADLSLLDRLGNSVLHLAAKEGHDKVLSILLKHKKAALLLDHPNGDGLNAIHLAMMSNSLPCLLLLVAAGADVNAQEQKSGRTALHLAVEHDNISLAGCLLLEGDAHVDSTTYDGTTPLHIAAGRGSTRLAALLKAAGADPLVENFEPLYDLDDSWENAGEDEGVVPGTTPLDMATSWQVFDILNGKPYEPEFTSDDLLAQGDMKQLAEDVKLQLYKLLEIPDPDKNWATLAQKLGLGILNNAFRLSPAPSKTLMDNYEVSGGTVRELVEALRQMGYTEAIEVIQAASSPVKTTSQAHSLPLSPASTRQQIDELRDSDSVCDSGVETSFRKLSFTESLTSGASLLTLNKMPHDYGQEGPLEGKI
Hypoxia-inducible factor 1-alpha (Homo sapiens), sequence (Q16665 whole entry, looked up): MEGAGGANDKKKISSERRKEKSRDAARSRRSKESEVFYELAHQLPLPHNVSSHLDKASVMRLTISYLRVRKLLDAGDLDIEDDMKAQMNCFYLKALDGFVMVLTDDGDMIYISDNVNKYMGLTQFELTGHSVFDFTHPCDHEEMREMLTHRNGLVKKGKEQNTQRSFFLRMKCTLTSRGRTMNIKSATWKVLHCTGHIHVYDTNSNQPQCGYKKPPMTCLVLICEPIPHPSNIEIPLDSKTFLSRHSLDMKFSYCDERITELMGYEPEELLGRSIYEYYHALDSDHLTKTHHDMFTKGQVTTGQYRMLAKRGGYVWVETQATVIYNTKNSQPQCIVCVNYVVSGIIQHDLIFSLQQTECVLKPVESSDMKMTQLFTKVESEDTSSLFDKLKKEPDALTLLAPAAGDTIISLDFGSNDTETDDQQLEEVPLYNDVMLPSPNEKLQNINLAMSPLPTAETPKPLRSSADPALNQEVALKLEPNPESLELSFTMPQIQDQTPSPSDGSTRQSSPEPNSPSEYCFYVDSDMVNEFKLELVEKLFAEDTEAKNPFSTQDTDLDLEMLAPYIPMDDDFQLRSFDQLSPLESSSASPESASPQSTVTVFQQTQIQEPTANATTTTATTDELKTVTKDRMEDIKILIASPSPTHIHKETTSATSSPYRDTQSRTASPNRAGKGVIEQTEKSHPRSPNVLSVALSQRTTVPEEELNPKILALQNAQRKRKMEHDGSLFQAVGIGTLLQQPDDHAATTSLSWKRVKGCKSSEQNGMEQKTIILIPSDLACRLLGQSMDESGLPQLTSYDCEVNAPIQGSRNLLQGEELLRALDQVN

CCCCCCCCCCCO
not listed: [19] | [20]
inactive: all other assays above

NC(=O)c1nc(-c2cccc(-c3cc(F)ccc3OCC(F)(F)C(F)(F)F)c2)n[nH]1
active: [2] 87.2 µM | [3] 50 µM | [4] 77.2 µM | [5] 83.2 µM | [19] 78.1 µM | [6] 78.6 µM | [9] 12.1 µM | [10] 79 µM | [16] 5.48 µM | [18] 82.8 µM
inactive: [7] | [8] | [11] | [12] | [13] | [14] | [15]

CC(C)(C)c1csc(-c2cc3cc(OCc4ccccc4CC(=O)O)ccc3o2)n1
inactive: [4] | [8] | [9]
active: [1] 78 µM | [2] 87.3 µM | [3] 31.6 µM | [5] 12.4 µM | [6] 81.3 µM | [7] 50 µM | [10] 78.9 µM | [11] 25.1 µM | [12] 81.8 µM | [13] 90.7 µM | [14] 32.8 µM | [15] 32 µM | [16] 85.6 µM | [17] 50 µM

Cc1occc1C(=O)Nc1ccc(C(=O)N2CCC(F)(F)/C(=C\C(=O)N3CCC(N4CCCCC4)CC3)c3ccccc32)cc1
inactive: [1] | [2] | [4] | [8] | [10] | [14] | [15] | [16] | [18]
active: [3] 31.2 µM | [5] 5.3 µM | [19] 46.1 µM | [6] 51.9 µM | [7] 27.5 µM | [9] 49.6 µM | [11] 45.4 µM | [12] 31.2 µM | [13] 31.2 µM | [17] 48 µM

CCCOC(=O)c1cc(O)c(O)c(O)c1
active: [3] 50 µM | [5] 11.4 µM
not listed: [13] | [18] | [20]
inactive: all other assays above

O=c1c(-c2ccc(O)cc2)coc2cc(O)cc(O)c12
not listed: [20]
inactive: all other assays above

CCCC(=O)OCCC(C)C
not listed: [20]
inactive: all other assays above

CCCCCCCCOC(=O)c1cc(O)c(O)c(O)c1
active: [6] 50 µM | [9] 27.1 µM
not listed: [20]
inactive: all other assays above

CCCCCCCCOc1ccc(C(=O)c2ccccc2)c(O)c1
not listed: [19] | [20]
inactive: all other assays above

COCC(C)OCC(C)OCC(C)O (stereo not drawn)
not listed: [20]
inactive: all other assays above

CN(C)C(=O)C1(N2CCCCC2)CCN(CC[C@@]2(c3ccc(Cl)c(Cl)c3)CN(C(=O)c3ccccc3)CCO2)CC1
active: [1] 15.2 µM | [2] 33.1 µM | [3] 68.6 µM | [5] 90.9 µM | [6] 22.1 µM | [8] 14.9 µM | [10] 31 µM | [12] 24.8 µM | [13] 10.9 µM | [14] 77.1 µM | [15] 21.4 µM | [18] 80.3 µM
inactive: [4] | [7] | [9] | [11] | [16] | [17]

CCCCOC(=O)c1ccc(O)cc1
not listed: [2] | [18] | [19] | [20]
inactive: all other assays above

CCCCCCCCCCCCO
not listed: [18] | [19] | [20]
inactive: all other assays above

Cc1ncc(CO)c(CO)c1O
not listed: [2] | [18] | [19]
inactive: all other assays above

Clc1ccccc1C(c1ccccc1)(c1ccccc1)n1ccnc1
inactive: [1] | [8] | [16] | [17] | [18]
active: [3] 24.3 µM | [4] 26.7 µM | [5] 15.8 µM | [20] 90.6 µM | [6] 88.6 µM | [7] 93 µM | [9] 20.2 µM | [10] 66 µM | [11] 93.1 µM | [12] 89.8 µM | [13] 17.3 µM | [14] 25.2 µM | [15] 20.5 µM

From PubChem BioAssay (EPA / NIEHS)
